The OligoGym collection

target: PLA2R1; assay: pooled miR-30 sensor sort-seq; sequence = guide strand; settings: shRNA
Note: reference of the scale not given here.

Sequence | sensor-assay potency score (higher = more potent)
TTGAGCATTCAACCAAACCATC | -1.81
TTTTCTTCTAAATATACTGTAC | -0.623
TTTCTGAGCACAACTCTGGGTG | -0.349
TATCACAACCTACTTCTGCAGA | -0.52

target: PLAA; assay: as above; settings: shRNA

Sequence | sensor-assay potency score (higher = more potent)
TATTGTGGTCATTTCCACCGGT | 0.536
TAATTAGTGACAAACATTGGGC | -0.357
TAACACTCCACTGATAGGCTTC | 0.424
TTAGTGACAAACATTGGGCTTT | 0.657
TAGACTGAGCTGGAAGTCGGAT | -0.595
TTTAACAGTCTTGTCTGCTGAT | 0.5
TATACTTCAAGACACTCGCCAG | -0.398
TTAACTTCTTCTCTTCAGGTGC | 0.5
TAAATCTACAGCATTCACTTAC | -0.27
TTTTAGATGCAGCTGATCGGTA | -0.655
TAGGTCTTGTACTACTTCCAAG | -1.39
TTATTTGAGAATCAACACCTAA | -0.576
